Among the data in PubChem BioAssay (NCI) are growth inhibition values, retold here.

The panel holds about 79,000 compounds, 15% with a hit somewhere; the sample as a whole holds those more often. Values without a mark were called inactive. Calls of active or inactive are those of the source. No stated cut-off is given here; in the data, active means growth inhibition above about 70%; inactive means the rest. Where a SMILES comes first, the peptide text is derived from it. [ ]: non-standard residue; d: D form. The star is where a group is joined. Phe(4-NO2) = N[CH](Cc1ccc([N+](=O)[O-])cc1)C(=O)O; Boc = CC(C)(C)OC(=O)*

A short description of assay [1]: NCI Yeast Anticancer Drug Screen. Data for the rad50 strain (AID 155).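 Further: 0% = growth of vehicle-only cultures of the same strain.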 The conditions noted are these: S. cerevisiae rad50 strain growth inhibition; at 50.0 µM; hits give high values. Put shortly: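 Compounds were tested on a yeast strain with an engineered DNA damage repair alteration; the reported value is growth inhibition normalised to vehicle treatment.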
Assay [2] in a line: NCI Yeast Anticancer Drug Screen. Data for the mec2-1 strain (AID 157). The following applies: S. cerevisiae mec2-1 strain, at 50.0 µM, hits give high values. The method, boiled down:
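Each compound was tested on mec2-1 yeast, a strain altered in DNA damage repair or cell cycle control. Growth inhibition is reported relative to vehicle.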

Assay [3] can be described thus: NCI Yeast Anticancer Drug Screen. Data for the sgs1 mgt1 strain (AID 161).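 Further: 0% = growth of cultures given vehicle only.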 The conditions noted are these: S. cerevisiae sgs1 mgt1 strain, at 50.0 µM, hits give high values. Put shortly:
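Mutant yeast exposed to compound; growth scored against vehicle-only wells.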

A short description of assay [4]: NCI Yeast Anticancer Drug Screen. Data for the cln2 rad14 strain (AID 165).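 Further: 0% = growth equal to vehicle treated cultures.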 The conditions noted are these: S. cerevisiae cln2 rad14 strain, at 50.0 µM, hits give high values. Put shortly: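 Test compounds were added to cln2 rad14 yeast cultures; inhibition of growth was then determined by comparison with vehicle treatment.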
Assay [5] is described as follows: NCI Yeast Anticancer Drug Screen. Data for the bub3 strain (AID 167). The conditions noted are these: S. cerevisiae bub3 mutant strain, at 50.0 µM, hits give high values. Put shortly: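 Growth of a checkpoint-deficient yeast mutant is measured after compound exposure. Values represent inhibition relative to vehicle.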
Assay [6] in a line: NCI Yeast Anticancer Drug Screen. Data for the mlh1 rad18 strain (AID 175). The following applies: S. cerevisiae mlh1 rad18 strain growth inhibition; at 50.0 µM; hits give high values. Put shortly:
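Inhibition values reflect reduced growth of mutant yeast versus vehicle-treated controls following compound exposure; the mutations affect DNA damage repair.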

For the compound `N#CC(C#N)=Cc1cccc(Oc2ccccc2)c1`, the growth inhibition in assay [1] was 57.1%; in assay [2], -2.8%; in assay [3] it was 9.6%; in assay [4] it was 8.65%; in assay [5], -8.65%; in assay [6], -15.7%.
In the case of `CCCCNC(=O)CCC(NS(=O)(=O)c1ccc(C)cc1)C(=O)NCCCC` (stereo unspecified), the growth inhibition was 5.1% in assay [1]; 2.1% in assay [2]; -9% in assay [3]; 1.85% in assay [4]; -3.1% in assay [5]; -18.7% in assay [6].
As for `CCCCCCC(O)C/C=C/CCCCCC/C(C(=O)OC)=C(/O)C(=O)OCC` (stereo unspecified), the growth inhibition in assay [1] is 3.3%; in assay [2], -3.35%; in assay [3] it was 11.5%; in assay [4], -27.6%; in assay [5], -6.7%; in assay [6], 1.1%.
Regarding `CC(=O)N(C)C`, the growth inhibition in assay [1] is -9.9%; in assay [2], -2.05%; in assay [3], 12.9%; in assay [4] it was 6%; in assay [5], -2.3%; in assay [6] it was -6.5%.
For the compound `O=S(=O)(c1ccc(O)c(Cl)c1)c1ccc(O)c(Cl)c1`, the growth inhibition in assay [1] is 32.8%; in assay [2], 37.5%; in assay [3], 16.1%; in assay [4] it was 36.7%; in assay [5], 47.2%; in assay [6], 31.1%.
With `CCCCCCNC(=O)c1ccc(C(=O)NCCCCCC)cc1`, the growth inhibition is 3.4% in assay [1]; -13.3% in assay [2]; -27% in assay [3]; -19.5% in assay [4]; 6% in assay [5]; -31.9% in assay [6].
With `COc1ccc(/C=C/C(=O)c2ccccc2)cc1`, the growth inhibition in assay [1] was 25.7%; in assay [2] it was -18.1%; in assay [3], -12.6%; in assay [4] it was 2.25%; in assay [5], -28.9%; in assay [6], 4.9%.
Take `COC(=O)Oc1ccc(Cl)cc1Cl`: the growth inhibition in assay [1] is -18.1%; in assay [2] it was -6.05%; in assay [3] it was 15.9%; in assay [4], -77.4%; in assay [5], -8.25%; in assay [6], 5.7%.
Take `CCn1c2ccccc2c2cc(N)c(N=Nc3ccc(-c4ccc(N)c(OC)c4)cc3OC)cc21`: the growth inhibition is 31.4% in assay [1]; 0.65% in assay [2]; 27.6% in assay [3]; 28.8% in assay [4]; -4% in assay [5]; 29.8% in assay [6].
Consider `Cc1[nH]c(=O)c(C#N)c(C)c1[N+](=O)[O-]`, for which the growth inhibition is -0.05% in assay [1]; 20.3% in assay [2]; 3.95% in assay [3]; -35.7% in assay [4]; 10.6% in assay [5]; 1.9% in assay [6].
Take `CCOc1ccc2nc(C)ccc2c1`: the growth inhibition in assay [1] was 3.25%; in assay [2], -14.7%; in assay [3], 21.9%; in assay [4], 9.85%; in assay [5] it was 4.95%; in assay [6], 17.7%.
Consider `CC(C)=Cc1ccccc1C1(C)C(c2ccccc2)=C1c1ccccc1`, for which the growth inhibition is -3.35% in assay [1]; 8.6% in assay [2]; -9.25% in assay [3]; 26.1% in assay [4]; -0.3% in assay [5]; -3.6% in assay [6].
As for `COc1cc(C2=N/C(=C\c3ccc(Cl)c(Cl)c3)C(=O)O2)cc(OC)c1OC`, the growth inhibition is -26.2% in assay [1]; -14.8% in assay [2]; 24.6% in assay [3]; -28.7% in assay [4]; -4.4% in assay [5]; 3.95% in assay [6].
With `CC1(C)OC2(C)CCC1C1C2N1C(=O)Nc1cccc(Cl)c1` (stereo unspecified), the growth inhibition in assay [1] is -4.05%; in assay [2] it was -13.8%; in assay [3], -2.25%; in assay [4] it was -2.45%; in assay [5] it was -7.9%; in assay [6], -18.5%.
Take `CC(O)/C=C/c1ccccc1O` (stereo unspecified): the growth inhibition in assay [1] was 2.05%; in assay [2], 2.85%; in assay [3], -13.9%; in assay [4], -41.5%; in assay [5], -5.65%; in assay [6], -13.6%.
Turning to `CC(C)=C1OC(=O)C1(C)C`, the growth inhibition in assay [1] is -5.75%; in assay [2], 15.7%; in assay [3], 1.5%; in assay [4], 17.4%; in assay [5] it was 5.5%; in assay [6] it was -12.6%.
`Cc1ccc(C(=O)C2=CN=C3C(=O)N(c4ccccc4)N(C)C3(C)C2=N)cc1` (stereo unspecified): the growth inhibition in assay [1] is -4.65%; in assay [2] it was 36.7%; in assay [3], 11.2%; in assay [4], 1.1%; in assay [5], 4.9%; in assay [6], 36.1%.
`COC(=O)CCC(NC(=O)OC(C)(C)C)C(=O)NC(Cc1ccc([N+](=O)[O-])cc1)C(=O)NC(CCC(=O)OC)C(=O)OC` (stereo unspecified) (Boc-Glu(OMe)-[Phe(4-NO2)]-Glu(OMe)-OMe; configuration not given here): the growth inhibition in assay [1] is 7.6%; in assay [2], -6.6%; in assay [3] it was 9.9%; in assay [4] it was 20.6%; in assay [5], 11.7%; in assay [6], -44.1%.
For `Oc1ccccc1/C=N/c1nc(-c2ccccc2)cs1.[Co].[O-]c1ccccc1/C=N/c1nc(-c2ccccc2)cs1`, the growth inhibition in assay [1] is 19.2%; in assay [2] it was 5.9%; in assay [3], 9.8%; in assay [4] it was 22.4%; in assay [5], 5.35%; in assay [6], 21.2%.
As for `O=C(O)C(O)c1ccc(Cl)c(Cl)c1` (stereo unspecified), the growth inhibition was 29.4% in assay [1]; -24.3% in assay [2]; 7.2% in assay [3]; -13.3% in assay [4]; 15.8% in assay [5]; 11.1% in assay [6].
As for `CCC1(O)CC2CN(CCc3c([nH]c4ccccc34)C(C(=O)OC)(c3cc4c(cc3OC)N(C)C3C(O)(C(=O)NCCSSCCNC(=O)C5(O)C(O)C6(CC)C=CCN7CCC8(c9cc(C%10(C(=O)OC)CC%11CN(CCc%12c%10[nH]c%10ccccc%12%10)CC(O)(CC)C%11)c(OC)cc9N(C)C58)C76)C(O)C5(CC)C=CCN6CCC43C65)C2)C1` (stereo unspecified), the growth inhibition was 23.4% in assay [1]; 11.4% in assay [2]; 24.9% in assay [3]; 42.8% in assay [4]; 40.1% in assay [5]; 37.6% in assay [6].
As for `Nc1ccc(S(=O)(=O)c2cnc(N)s2)cc1`, the growth inhibition was -4% in assay [1]; 4.25% in assay [2]; 27.8% in assay [3]; -3.25% in assay [4]; -11.2% in assay [5]; 11.4% in assay [6].
Regarding `C/C=C(\C)C(C#N)(CCCC)C(=O)OCC` (stereo unspecified), the growth inhibition in assay [1] is 0.3%; in assay [2], -17.2%; in assay [3], -6.35%; in assay [4], -14.7%; in assay [5], -25.4%; in assay [6] it was -24.2%.
As for `Cc1cc2c(c3ccccc13)C(O)c1ccccc1-2` (stereo unspecified), the growth inhibition in assay [1] is -7.85%; in assay [2], 5.95%; in assay [3], 1.5%; in assay [4], -15.4%; in assay [5], 3.85%; in assay [6], -9.25%.
In the case of `CCOC(=O)/C=C(\C)NC`, the growth inhibition is -27.5% in assay [1]; -46.9% in assay [2]; -30.9% in assay [3]; -2.75% in assay [4]; -47% in assay [5]; 5.95% in assay [6].
Take `OC(CCNC12CC3CC(CC(C3)C1)C2)c1ccccc1` (stereo unspecified): the growth inhibition in assay [1] is 29.8%; in assay [2], 22.4%; in assay [3] it was 59.2%; in assay [4], 50.5%; in assay [5] it was 33.4%; in assay [6], 53.6%.
On to `CCOC(=O)c1cc(CC)[nH]c(=O)c1C#N`, for which the growth inhibition in assay [1] is -19.1%; in assay [2], 8.05%; in assay [3], -11.3%; in assay [4], -32.7%; in assay [5], 5.4%; in assay [6] it was 2.3%.
As for `Clc1ccc(SCSc2ccc(Cl)cc2)cc1`, the growth inhibition in assay [1] was 16.8%; in assay [2], -7.35%; in assay [3], 6.5%; in assay [4], -33.5%; in assay [5] it was 6.45%; in assay [6] it was -0.85%.
`O=C1c2cccc3cc([N+](=O)[O-])cc(c23)C(=O)N1CC1CCCO1` (stereo unspecified): the growth inhibition in assay [1] is 75.3% (active); in assay [2], 15.8%; in assay [3], 30.6%; in assay [4], 18.1%; in assay [5], 26.1%; in assay [6], 3.15%.
Take `CCCCCCCCCCC/C(C)=N/Nc1ccc([N+](=O)[O-])cc1[N+](=O)[O-]`: the growth inhibition was 5.65% in assay [1]; -5.15% in assay [2]; 2.15% in assay [3]; 11.8% in assay [4]; -0.2% in assay [5]; -13% in assay [6].
Consider `Cc1ccc(C(=O)C[n+]2ccccc2)c(O)c1`, for which the growth inhibition was -5.45% in assay [1]; -9.9% in assay [2]; 8.85% in assay [3]; -38% in assay [4]; 4.65% in assay [5]; 14.1% in assay [6].
Turning to `N[N+]1(CCS(N)(=O)=O)CCOCC1`, the growth inhibition was -1.95% in assay [1]; -12.6% in assay [2]; -0.9% in assay [3]; -31.2% in assay [4]; -8.3% in assay [5]; 13.5% in assay [6].
As for `O=C1C(Cl)C(c2ccccc2O)N1n1cnc2ccccc2c1=O` (stereo unspecified), the growth inhibition is -29.4% in assay [1]; 8.9% in assay [2]; -12.5% in assay [3]; -9.5% in assay [4]; -7.8% in assay [5]; -16.2% in assay [6].
For the compound `Cc1cc(C(C)(C)C)cc(C)c1[N+](=O)[O-]`, the growth inhibition is 18.7% in assay [1]; -7.55% in assay [2]; -17.9% in assay [3]; 8.2% in assay [4]; -7.1% in assay [5]; 7.25% in assay [6].
For `O=C(CCl)N1C(=O)NC(c2ccc(Cl)cc2)(c2ccc(Cl)cc2)C1=O`, the growth inhibition is 6.9% in assay [1]; 12% in assay [2]; 8.9% in assay [3]; -4.8% in assay [4]; -29% in assay [5]; -3.9% in assay [6].
`CN1c2ccccc2N(C(=O)c2ccc([N+](=O)[O-])cc2)C(CC(=O)O)c2cccn21` (stereo unspecified): the growth inhibition in assay [1] is 2.6%; in assay [2] it was -30.9%; in assay [3], -15.8%; in assay [4], 4.6%; in assay [5] it was -16.3%; in assay [6] it was 3%.
